Measured values reported in PubChem BioAssay (NCI).
The panel holds about 79,000 compounds, 15% with a hit somewhere; the sample as a whole holds those more often. No stated cut-off is given here; in the data, active means growth inhibition above about 70%; inactive means the rest.

Assays:
[1] = NCI Yeast Anticancer Drug Screen. Data for the rad50 strain (AID 155);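 further: 0% = growth of vehicle-only cultures of the same strain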; conditions: S. cerevisiae rad50 strain growth inhibition; at 50.0 µM; stronger effect = higher value
Procedure, shortened: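 Yeast carrying a defined DNA repair defect were exposed to test compounds, and growth was compared with vehicle-treated controls to give percent inhibition.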

[2] = NCI Yeast Anticancer Drug Screen. Data for the mec2-1 strain (AID 157); conditions: S. cerevisiae mec2-1 strain, at 50.0 µM, stronger effect = higher value
Procedure, shortened: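 Each compound was tested on mec2-1 yeast, a strain altered in DNA damage repair or cell cycle control. Growth inhibition is reported relative to vehicle.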

[3] = NCI Yeast Anticancer Drug Screen. Data for the sgs1 mgt1 strain (AID 161);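 further: 0% = growth of cultures given vehicle only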; conditions: S. cerevisiae sgs1 mgt1 strain, at 50.0 µM, stronger effect = higher value
Procedure, shortened: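 Test agents were incubated with a DNA-repair-mutant yeast strain. Growth was then read and compared against vehicle-treated controls.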

[4] = NCI Yeast Anticancer Drug Screen. Data for the cln2 rad14 strain (AID 165);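 further: 0% = growth equal to vehicle treated cultures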; conditions: S. cerevisiae cln2 rad14 strain, at 50.0 µM, stronger effect = higher value
Procedure, shortened: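 Test compounds were added to cln2 rad14 yeast cultures; inhibition of growth was then determined by comparison with vehicle treatment.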

[5] = NCI Yeast Anticancer Drug Screen. Data for the bub3 strain (AID 167); conditions: S. cerevisiae bub3 mutant strain, at 50.0 µM, stronger effect = higher value
Procedure, shortened: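 Compounds were applied to a genetically altered yeast strain carrying a cell-cycle control defect. Growth inhibition was scored against vehicle-treated controls.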

[6] = NCI Yeast Anticancer Drug Screen. Data for the mlh1 rad18 strain (AID 175); conditions: S. cerevisiae mlh1 rad18 strain growth inhibition; at 50.0 µM; stronger effect = higher value
Procedure, shortened: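 Inhibition values reflect reduced growth of mutant yeast versus vehicle-treated controls following compound exposure; the mutations affect DNA damage repair.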

Measured: growth inhibition

CC1C(=O)C23CC1CCC2C12COC(O)C1C(C)(C)C(O)CC2OC3=O (stereo not given)
inactive: [1] -10.4% | [2] -5.95% | [3] -12.7% | [4] 17.1% | [5] -43.6% | [6] -16.4%

N#Cc1cnn2ccn(C3OC(CO)C(O)C3O)c12 (stereo not given)
inactive: [1] -42.8% | [2] -14.2% | [3] -18.9% | [4] -22.6% | [5] -5.45% | [6] 14.9%

CCN(CC)C(=O)C1Cc2ccccc2N(C)C1 (stereo not given)
inactive: [1] -16.6% | [2] -8.5% | [3] -10.4% | [4] -41.5% | [5] 3.05% | [6] -2.85%

C(=Nc1ccc2ccccc2c1)c1cccs1
inactive: [1] 1.6% | [2] -3.2% | [3] 12.6% | [4] -12.1% | [5] 5.1% | [6] -0.6%

c1c2c(cc3c1OCN(C1CC1)C3)OCN(C1CC1)C2
inactive: [1] 0.7% | [2] 5.6% | [3] 10% | [4] -19.2% | [5] -13.8% | [6] -3.35%

N=C(N)n1[nH]c2c(c1=O)CCCC2
inactive: [1] 5.6% | [2] 6.75% | [3] -12.1% | [4] 6.25% | [5] 2.85% | [6] -19.4%

CC(=O)N(C)c1ccc(N=CN(C)C)cc1
inactive: [1] -80.3% | [2] -27.5% | [3] -34.3% | [4] -11.8% | [5] 2.9% | [6] -27.9%

COc1ccc(C(=O)c2ccc(C)c3c(C)cccc23)cc1
inactive: [1] 4.5% | [2] -9.55% | [3] 4.9% | [4] -16.6% | [5] -7.9% | [6] 4.85%

O=C(Cn1c2c(c3ccccc31)CCCC2)N1CCOCC1
inactive: [1] -19.3% | [2] -29.4% | [3] -14.1% | [4] 5.15% | [5] -23.8% | [6] -19.6%

CCN(CCC#N)C(=S)Nc1ccc(C)c(C)c1
inactive: [1] -9% | [2] -8.55% | [3] 0% | [4] 1% | [5] -8.6% | [6] 0.1%

CC1=COC(=O)c2ccccc2N1
inactive: [1] 15.3% | [2] 1.65% | [3] -7.1% | [4] 14.6% | [5] 6.05% | [6] 6%

C=CCNC(=S)NC=C(C(N)=O)C(N)=O
inactive: [1] -25.9% | [2] -33% | [3] -22.5% | [4] -19.5% | [5] -4.9% | [6] -19.9%

CCOC(=O)c1nnc(C)[nH]c1=O
inactive: [1] 13.4% | [2] -5.5% | [3] -14.5% | [4] -43.9% | [5] -2.8% | [6] 15%

CNC(=O)C(C)NC(=O)C(Cc1ccccc1)NC(=O)OC(C)(C)C (stereo not given)
inactive: [1] -10.2% | [2] -57.7% | [3] -16.2% | [4] -28.8% | [5] -19.2% | [6] 1.05%

CC(C)(C)CC(C)(C)N(CSc1ccc2ccccc2c1)CSc1ccc2ccccc2c1
inactive: [1] 20.9% | [2] 4.55% | [3] 21.1% | [4] 13.6% | [5] -0.45% | [6] 17.6%

COc1ccc2nc(C)c3c(c2c1)C(=O)N(CCC[N+]1([O-])CC[N+]([O-])(CCCN2C(=O)c4c(c5cc(OC)ccc5[n+]([O-])c4C)C2=O)CC1)C3=O (stereo not given)
inactive: [1] -0.2% | [2] -7.8% | [3] -5.65% | [4] -35.7% | [5] 2.3% | [6] 26.1%

O=C(CCn1[nH]c(=O)c(Cl)c(Cl)c1=O)NNC(=O)C[n+]1ccccc1
inactive: [1] -4.2% | [2] -8.9% | [3] -28.3% | [4] 34.2% | [5] -7.05% | [6] -25.1%

CC(C)c1ccc(CN)cc1
inactive: [1] -23.4% | [2] -39.2% | [3] -29.8% | [4] 6.5% | [5] -36.8% | [6] -17.5%

CNC(C#N)c1ccc(OC)cc1 (stereo not given)
inactive: [1] 3.55% | [2] 17.9% | [3] -26.9% | [4] -17.4% | [5] -9.75% | [6] -28.4%

Cc1nnc(-c2ccccc2)s1
inactive: [1] 15.1% | [2] 12.3% | [3] -3.2% | [4] 12.1% | [5] -10.6% | [6] -7.45%

CC(C)c1ccc2c(c1)CCC1C(C)(C)[C@@H](O)CC[C@]21C (stereo not given in full)
inactive: [1] -15.3% | [2] -40.1% | [3] -23.2% | [4] 19.4% | [5] -32.6% | [6] -22.3%

O=[N+]([O-])c1ccc2c(c1)Sc1ccccc1N2
inactive: [1] -16.8% | [2] -14.4% | [3] -26.7% | [4] -21.8% | [5] -25.2% | [6] -22.6%

C/C(CC(=O)Nc1ccc(Cc2ccc(Cl)cc2)cc1)=N/Nc1ccc([N+](=O)[O-])cc1[N+](=O)[O-]
inactive: [1] 28.1% | [2] -0.25% | [3] 31.4% | [4] -1.15% | [5] -8.55% | [6] 22.6%

CN(C)CCCNc1ccc2nnn3c4ccc(O)cc4c(=O)c1c23
inactive: [1] -4.2% | [2] 1.25% | [3] 0.9% | [4] 0.15% | [5] 2.65% | [6] 19%

COc1ccc(C(CC(=O)O)CC(=O)O)cc1
inactive: [1] 46.3% | [2] 12.3% | [3] 16.9% | [4] 15.1% | [5] 6.35% | [6] 44.5%

CCOC(=O)CC(=O)C(=O)OCC
inactive: [1] 2.05% | [2] -4.75% | [3] -4.8% | [4] -25.6% | [5] -18% | [6] -27.2%

COc1ccc(C2CC(=O)N(c3nccc(C)n3)C(=O)C2)cc1
inactive: [1] 13.5% | [2] 14.4% | [3] 15.9% | [4] -19.1% | [5] -16.5% | [6] 14.2%

CC1(O)CC2(O)C=CC3=C(C(=O)c4cccc(O)c4C3=O)C2(O)C(=O)C1O (stereo not given)
inactive: [1] 14.2% | [2] 4.1% | [3] 30.4% | [4] 15.8% | [5] 22.9% | [6] 16.6%

CCOC(=O)NC(CC)c1ccc2oc3ccccc3c2c1 (stereo not given)
inactive: [1] -10.5% | [2] 1.9% | [3] 20.4% | [4] -4.15% | [5] 32% | [6] -15.3%

Cc1c2cnccc2c(CO)c2[nH]c3ccccc3c12
inactive: [1] 11.6% | [2] -10.2% | [3] 8.2% | [4] 4.6% | [5] -10.9% | [6] 59.7%

Cc1[nH]n(C(=N)N)c(=O)c1CCO
inactive: [1] -7.15% | [2] 11.6% | [3] -18.6% | [4] -6.35% | [5] 2% | [6] -50.7%

Cc1cc(C)nc(NS(=O)(=O)c2ccc(NC(=O)c3cccc4c(Nc5ccc(S(=O)(=O)N=C(N)N)cc5)c5ccc(Cl)cc5nc34)cc2)n1
inactive: [1] 16.4% | [2] 23.3% | [3] 27.2% | [4] 24.4% | [5] 13% | [6] 32.8%

CCOC(=O)C(=O)C1CCCC(C)C1=O (stereo not given)
inactive: [1] 16% | [2] 11.8% | [3] -16.6% | [4] -43.1% | [5] 10.8% | [6] 1.05%

Cc1cc(N)c(C)c2ccncc12
inactive: [1] -11.4% | [2] 0% | [3] -11.5% | [4] -15.2% | [5] 24.2% | [6] 2.75%

CC(=O)C(C(C)=O)C(c1ccccn1)C(C(C)=O)C(C)=O
inactive: [1] -6.7% | [2] -0.65% | [3] -4.05% | [4] -0.65% | [5] 6.8% | [6] -6.45%

CCOC(=O)c1c(O)csc1N
inactive: [1] 7.85% | [2] 5.45% | [3] 3.8% | [4] -16.9% | [5] -20.6% | [6] 10.7%

CCOC(=O)CC1CC2c3cc(OC)c(OC)cc3CCN2CC1CC (stereo not given)
inactive: [1] 3.1% | [2] 12.8% | [3] -6.7% | [4] -5.25% | [5] 1.95% | [6] 13.8%

Cc1ccc(NC(=O)c2cc(S(=O)(=O)n3cc[nH]c3=O)c(S)cc2Cl)cc1
inactive: [1] 14.5% | [2] -5.85% | [3] 23.9% | [4] 8.65% | [5] -4.75% | [6] 34%

O=C1C2C3C=CC(C3)C2C(=O)N1c1ncc([N+](=O)[O-])s1 (stereo not given)
inactive: [1] 17.8% | [2] -6.85% | [3] 26.9% | [4] -57.9% | [5] -14.2% | [6] 12.3%

Cn1ccnc1Sc1ccccn1
inactive: [1] -8.7% | [2] 30.1% | [3] 1.7% | [4] 21.9% | [5] 7.3% | [6] 6.15%
